Source: PubChem BioAssay
Calls of active or inactive are those of the source.

Tests used:
[1] = optical density shifts of acrAB sulA E. coli – strain DRC41, OD650, 48 h, E. coli filamentation inducer project, primary screen (AID 1152); conditions: higher = more signal, called active from +8 up or from −8 down;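 also: E. coli MC1000 strain DRC41 lacking acrAB efflux pump and sulA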
[2] = probe aLefty1 binding on compound microarray – biochemical, small-molecule microarray, 635/667 nm fluorescence, primary screen (AID 1153); conditions: higher = more signal;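 also: score merges spot fluorescence with signal-to-noise ratio from the scanned slide images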
[3] = plasmodial surface anion channel blockers, osmotic lysis – cell-based, P. falciparum Indochina, OD700, 1 h, primary screen (AID 1154); conditions: P. falciparum Indochina infected RBC osmotic lysis, higher = more signal, called active from +8 up or from −8 down
[4] = plasmodial surface anion channel blockers, osmotic lysis – cell-based, P. falciparum Indochina, OD700, 2 h, primary screen (AID 1155);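 also: lysis reports solute entry through the parasite surface anion channel PSAC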; conditions: P. falciparum Indochina infected erythrocytes, higher = more signal, called active from +8 up or from −8 down
[5] = changes in parasitized red cell lysis, either direction – P. falciparum Indochina, OD700, 3 h, PSAC antagonist project, primary screen (AID 1156); conditions: P. falciparum-infected erythrocytes, osmotic lysis, higher = more signal, called active from +8 up or from −8 down
[6] = plasmodial surface anion channel blockers, osmotic lysis – cell-based, P. falciparum Indochina, OD700, 18 h, primary screen (AID 1157); conditions: P. falciparum Indochina infected erythrocytes, osmotic lysis OD700, 18 h; higher = more signal, called active from +8 up or from −8 down
[7] = S6 kinase pathway phospho-S6 level changes – cell-based, A549, cytoblot, luminescence, serum-stimulated, primary screen (AID 1158); conditions: 5 h, higher = more signal;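 also: serum-stimulated A549 lung adenocarcinoma cells; signal is phosphorylated S6 detected by cytoblot immunostaining with HRP secondary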
[8] = biological target: NADPH oxidase 2 (Homo sapiens) (UniProt P04839); assay: compounds shifting NOX2 Amplex Red fluorescence – cell-based, HEK293-NOX2, PMA-stimulated, NOX inhibitor project, primary screen (AID 1159); conditions: 45 min, higher = more signal, called active from +8 up or from −8 down; also: test concentration not given here
Sequence of NADPH oxidase 2 (Homo sapiens) (P04839 whole entry, looked up): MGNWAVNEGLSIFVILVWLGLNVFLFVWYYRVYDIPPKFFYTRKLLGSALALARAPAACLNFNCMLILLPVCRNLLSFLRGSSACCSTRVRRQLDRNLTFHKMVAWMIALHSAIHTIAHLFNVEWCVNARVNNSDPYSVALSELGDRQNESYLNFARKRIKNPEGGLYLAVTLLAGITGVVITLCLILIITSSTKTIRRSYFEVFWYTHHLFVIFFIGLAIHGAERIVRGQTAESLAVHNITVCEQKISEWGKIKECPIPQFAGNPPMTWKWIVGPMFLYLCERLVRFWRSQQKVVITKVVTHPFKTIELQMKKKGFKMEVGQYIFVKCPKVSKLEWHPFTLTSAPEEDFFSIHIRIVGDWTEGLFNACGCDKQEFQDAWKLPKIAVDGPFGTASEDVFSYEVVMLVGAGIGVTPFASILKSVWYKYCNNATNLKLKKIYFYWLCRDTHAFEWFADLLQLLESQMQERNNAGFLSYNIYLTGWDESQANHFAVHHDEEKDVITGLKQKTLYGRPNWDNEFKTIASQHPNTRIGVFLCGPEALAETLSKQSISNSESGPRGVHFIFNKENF

[9] = biological target: NADPH oxidase 4 (Homo sapiens) (UniProt Q9NPH5); assay: compounds shifting NOX4 Amplex Red fluorescence – cell-based, HEK293-NOX4, tetracycline-induced, NOX inhibitor project, primary screen (AID 1160); conditions: HEK293-NOX4, Amplex Red H2O2 fluorescence, 45 min; higher = more signal, called active from +8 up or from −8 down
Sequence of NADPH oxidase 4 (Homo sapiens) (Q9NPH5 whole entry, looked up): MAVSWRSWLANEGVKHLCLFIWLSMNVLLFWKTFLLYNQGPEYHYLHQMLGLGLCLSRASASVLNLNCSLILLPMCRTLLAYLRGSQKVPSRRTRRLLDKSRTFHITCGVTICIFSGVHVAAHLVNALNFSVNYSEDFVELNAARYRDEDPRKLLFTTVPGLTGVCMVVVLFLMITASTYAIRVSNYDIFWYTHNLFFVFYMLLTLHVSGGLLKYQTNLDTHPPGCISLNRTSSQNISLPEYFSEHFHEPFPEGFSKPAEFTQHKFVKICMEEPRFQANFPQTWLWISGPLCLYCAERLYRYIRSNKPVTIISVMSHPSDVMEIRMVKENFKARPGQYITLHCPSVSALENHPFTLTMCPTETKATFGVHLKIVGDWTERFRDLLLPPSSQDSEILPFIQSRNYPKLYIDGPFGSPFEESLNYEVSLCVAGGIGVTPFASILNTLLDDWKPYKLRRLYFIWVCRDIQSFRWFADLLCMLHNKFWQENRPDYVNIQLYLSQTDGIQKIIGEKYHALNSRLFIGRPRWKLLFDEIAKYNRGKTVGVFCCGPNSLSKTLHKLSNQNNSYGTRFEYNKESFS

[10] = biological target: NADPH oxidase 5 (Homo sapiens) (UniProt Q96PH1); assay: compounds shifting NOX5 Amplex Red fluorescence – cell-based, HEK293-NOX5, NOX inhibitor project, primary screen (AID 1161); conditions: HEK293-NOX5, ionomycin, 45 min, higher = more signal
Sequence of NADPH oxidase 5 (Homo sapiens) (Q96PH1 whole entry, looked up): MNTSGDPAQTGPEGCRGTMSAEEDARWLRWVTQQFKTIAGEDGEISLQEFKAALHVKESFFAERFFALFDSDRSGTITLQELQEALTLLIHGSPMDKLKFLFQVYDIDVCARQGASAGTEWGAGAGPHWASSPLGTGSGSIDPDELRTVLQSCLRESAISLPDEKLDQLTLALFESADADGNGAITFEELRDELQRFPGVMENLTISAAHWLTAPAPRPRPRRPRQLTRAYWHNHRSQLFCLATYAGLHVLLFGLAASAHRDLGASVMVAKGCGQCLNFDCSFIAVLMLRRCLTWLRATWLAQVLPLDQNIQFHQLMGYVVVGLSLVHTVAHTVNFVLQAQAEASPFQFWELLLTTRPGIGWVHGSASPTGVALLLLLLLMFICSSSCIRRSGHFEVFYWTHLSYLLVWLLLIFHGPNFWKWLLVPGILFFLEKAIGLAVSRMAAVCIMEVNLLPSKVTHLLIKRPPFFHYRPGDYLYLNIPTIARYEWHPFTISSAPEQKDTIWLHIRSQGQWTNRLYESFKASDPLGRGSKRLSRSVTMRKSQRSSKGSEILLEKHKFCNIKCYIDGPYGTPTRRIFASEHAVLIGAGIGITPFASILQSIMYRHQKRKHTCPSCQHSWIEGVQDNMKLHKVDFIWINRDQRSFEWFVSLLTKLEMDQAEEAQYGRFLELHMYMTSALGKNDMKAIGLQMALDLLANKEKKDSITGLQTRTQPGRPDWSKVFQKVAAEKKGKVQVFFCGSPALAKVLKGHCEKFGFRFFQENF

[11] = compound effects on lung adenocarcinoma cell viability – A549, calcein-AM fluorescence, 48 h, basal, profiling panel (AID 1162); conditions: higher = more signal; also: test concentration not given here
[12] = compound effects on differentiated 3T3-L1 adipocyte viability – cell-based, 3T3-L1 adipocytes, calcein-AM fluorescence, 48 h, basal, profiling panel (AID 1163); conditions: 3T3-L1 adipocytes viability, higher = more signal; also: test concentration not given here
[13] = compound effects on hepatocellular carcinoma cell viability – HepG2, calcein-AM fluorescence, 48 h, basal, profiling panel (AID 1164); conditions: higher = more signal; also: test concentration not given here
[14] = compound effects on multiple myeloma cell viability – MM1S, calcein-AM fluorescence, 48 h, basal, profiling panel (AID 1165); conditions: higher = more signal; also: test concentration not given here
[15] = calcein-AM signal in unstimulated myeloma cells – cell-based, calcein-AM fluorescence, 48 h, PK04 Diversity Set, profiling panel (AID 1166); conditions: RPMI8226 myeloma viability, higher = more signal;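 also: cells grown under basal conditions without added stimulus; test concentration not given here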
[16] = JC-1 mitochondrial signal, unstimulated HepG2 cells – cell-based, JC-1 fluorescence, 24 h, 100 nL compound, profiling panel (AID 1167); conditions: HepG2 mitochondrial potential, higher = more signal; also: test concentration not given here
[17] = JC-1 mitochondrial signal, unstimulated adipocytes – cell-based, JC-1 fluorescence, 3T3-L1 adipocytes, 24 h, 100 nL compound, profiling panel (AID 1168); conditions: JC-1 mitochondrial fluorescence, higher = more signal, called active from +8 up or from −8 down; also: test concentration not given here
[18] = JC-1 mitochondrial signal, unstimulated myeloma cells – cell-based, JC-1 fluorescence, RPMI8226, 24 h, 100 nL compound, profiling panel (AID 1169); conditions: JC-1 mitochondrial potential fluorescence, higher = more signal; also: test concentration not given here
[19] = JC-1 mitochondrial signal, unstimulated MM1S myeloma – cell-based, JC-1 fluorescence, 24 h, 100 nL compound, profiling panel (AID 1170); conditions: MM1S mitochondrial potential, higher = more signal; also: test concentration not given here
[20] = resazurin metabolic signal in A549 cells – cell-based, resazurin fluorescence, 24 h, PK04 Diversity Set, profiling panel (AID 1171); conditions: A549 viability, higher = more signal, called active from +8 up or from −8 down; also: test concentration not given here

SMILES | z-score [1] | composite z-score [2] | z-score [3] | z-score [4] | z-score [5] | z-score [6] | z-score [7] | z-score [8] | z-score [9] | z-score [10] | z-score [11] | z-score [12] | z-score [13] | z-score [14] | z-score [15] | z-score [16] | z-score [17] | z-score [18] | z-score [19] | z-score [20]
COc1ccc([Si](C)(C)[C@H]2[C@H](CC(=O)N3Cc4ccccc4C[C@H]3CO)O[C@@]3(C(=O)N(Cc4cccc(N5C(=O)c6cccc7cccc5c67)c4)c4ccccc43)[C@@H]2C)cc1 | -0.437 (inactive) | -0.362 | 5.25 (inactive) | 0.572 (inactive) | 1 (inactive) | 0.793 (inactive) | -0.112 | -1.79 (inactive) | -0.0145 (inactive) | -0.799 | 0.653 | 0.986 | -0.475 | -2.54 | -4.12 | 0.813 | 0.611 (inactive) | -1.19 | -1.72 | -1.02 (inactive)
CC(c1ccccc1)C(O)C1C=CC2C(=O)N(c3ccccc3)C(=O)C2N1Nc1ccc(C#N)cc1 (stereo not given) | 1.16 (inactive) | 0.379 | 14 (active) | 1.58 (inactive) | 0.832 (inactive) | 0.264 (inactive) | 1.38 | -1.9 (inactive) | -4.04 (inactive) | -2.65 | 1.71 | -0.582 | 1.49 | 0.401 | -0.0442 | -0.372 | 0.0393 (inactive) | -0.0416 | 0.222 | 0.413 (inactive)
COc1ccc(NN2C(C(O)c3ccc(OC)cc3)C=CC3C(=O)N(C4CCCCC4)C(=O)C32)cc1 (stereo not given) | -0.625 (inactive) | 0.0768 | 9.1 (active) | 1.69 (inactive) | 0.722 (inactive) | 0.63 (inactive) | -0.613 | -1.34 (inactive) | -1.1 (inactive) | -2.54 | -0.285 | -1.29 | 1.24 | 0.764 | -0.512 | -0.126 | 0.0238 (inactive) | 0.417 | -1.44 | 0.965 (inactive)
CN(C)CCCCNC(=O)[C@H]1C[C@H]2C(=O)NCC(=O)N2[C@H]1c1cccc(OCCO)c1 | 1.06 (inactive) | -0.007 | 0.799 (inactive) | 0.33 (inactive) | -0.0825 (inactive) | 0.129 (inactive) | -0.0315 | -0.241 (inactive) | 0.382 (inactive) | 1.05 | 1.11 | -0.237 | -0.13 | 0.585 | 0.0875 | 0.348 | 0.871 (inactive) | -0.223 | -0.348 | 1.26 (inactive)
COCCOC(=O)N1C(=O)[C@@]2(c3cc(C#CC4=CCCCC4)ccc31)[C@H](C(=O)N1CCN(c3ncccn3)CC1)[C@H]1C(=O)O[C@H](c3ccccc3)[C@H](c3ccccc3)N1[C@@H]2c1ccccc1OCCO | 2.23 (inactive) | 0.297 | 1.65 (inactive) | 0.256 (inactive) | -0.634 (inactive) | -0.227 (inactive) | 2.05 | -0.241 (inactive) | -2.24 (inactive) | -3.12 | -0.793 | 1.36 | -0.435 | -1.24 | -1.88 | -0.0311 | 10.6 (active) | -0.645 | -1.47 | 0.738 (inactive)
CC(C)C[C@@H]1NC(=O)[C@H]2C[C@@H](C(=O)NCCCCCNC(=O)CS)[C@@H](c3ccc(O)cc3)N2C1=O | 0.213 (inactive) | -0.549 | 3.25 (inactive) | 0.945 (inactive) | 0.256 (inactive) | 0.277 (inactive) | -0.277 | 1 (inactive) | -0.828 (inactive) | 0.918 | -0.286 | 0.709 | -0.724 | -1.04 | -1.36 | -0.686 | -0.372 (inactive) | -0.113 | -0.611 | -0.858 (inactive)
COCCOC(=O)N1C(=O)[C@@]2(c3cc(C#CC4=CCCCC4)ccc31)[C@H](c1ccccc1OCCO)N1[C@H](c3ccccc3)[C@H](c3ccccc3)OC(=O)[C@H]1[C@@H]2C(N)=O | 1.97 (inactive) | -0.0611 | 2.66 (inactive) | 0.298 (inactive) | -0.714 (inactive) | -0.0482 (inactive) | 2.22 | 1.77 (inactive) | 0.548 (inactive) | -0.172 | -1.13 | 2.16 | -2.29 | -3.11 | -4.02 | -0.985 | 0.686 (inactive) | -0.96 | -1.85 | -1.35 (inactive)
C=CCC(OC(C)=O)[C@@H]1[C@@H](N(Cc2cc3ccccc3o2)C(=O)c2ccc(-c3ccccc3)cc2)c2cc(OCCCO)ccc2N1C(=O)c1ccc2ccccc2n1 (stereo not given in full) | 0.803 (inactive) | -0.0534 | 1.01 (inactive) | 0.698 (inactive) | -0.44 (inactive) | 0.655 (inactive) | -0.113 | 1.88 (inactive) | -0.895 (inactive) | 1.66 | 0.704 | 0.242 | 1.43 | 0.479 | -0.11 | 2.66 | 0.229 (inactive) | -0.202 | 1.32 | 0.967 (inactive)
O=C(NCCO)C1=C[C@H](Oc2ccccc2I)[C@@H](O)[C@H](NCc2ccc(F)cc2)C1 | -1.76 (inactive) | -0.338 | 5.38 (inactive) | 1.82 (inactive) | 1.33 (inactive) | 1.11 (inactive) | 0.436 | 0.71 (inactive) | -0.89 (inactive) | -3.29 | 0.576 | 2.37 | -0.793 | -0.217 | -1.26 | -0.574 | 0.471 (inactive) | 0.391 | 0.185 | -1.45 (inactive)
